The nature of assay [1]: qHTS assay to identify small molecule agonists of the hypoxia (HIF-1) signaling pathway (AID 1224846; active means well fitted activation curve with a large enough effect in the signal ratio in the repeat runs, not every such curve was filed as active; the % refers to the signal ratio). The essentials:
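Reporter induction in HRE-bla ME-180 cells is taken as agonism: cells sit 5 hrs after plating, receive compounds or DMSO only, incubate 17 hrs at 37C under 5% CO2, and are loaded with CCF4-AM for beta-lactamase FRET measurement.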

Assay [2] can be described thus: qHTS assay to identify small molecule agonists of H2AX - cell viability counter screen (AID 1224847; calls by dose curve; further: nearly all actives have a fitted effect of over 30% in size; further: potency means the concentration at half of the fitted maximal effect). The essentials:
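Cells plated first: CHO-K1, 1000 per well in 10% FBS medium, incubated overnight at 37C. Then 15-point compound titration added (final DMSO 0.76%) for 3 hr. Finally CellTiter-Glo added and luminescence read.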

Assay [3] can be described thus: qHTS assay to identify small molecule antagonists of the estrogen related receptor (ERR) signaling pathway from Tox21 library (AID 1224848). Further: nearly all actives have a fitted effect of over 50% in size. Further: potency means the concentration at half of the fitted maximal effect. The essentials: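 Luciferase luminescence (ONE-Glo, 30 min room temperature) was the read-out. Cells of the NTP-supplied ERR line, 2,000 per well, were given 6 h at 37 C before compound addition in DMSO and 18 h exposure at 37 C.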

Assay [4] in a line: qHTS assay to identify small molecule agonists of the estrogen related receptor (ERR) signaling pathway from Tox21 library (AID 1224849; calls by dose curve; further: nearly all actives have a fitted effect of over 15% in size). As to conditions: ERR reporter cell line, ONE-Glo luciferase, 18 h; at 92.4 µM (top of the series) unless noted. The essentials:
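Tox21 compounds tested for ERR agonism in an NTP reporter cell line: 18 h treatment at 37 C, then ONE-Glo luminescence.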

The nature of assay [5]: qHTS RealTime-Glo MT Cell Viability Assay in HepG2 cells - 24 hour (AID 1224867). Further: nearly all actives have a fitted effect of over 50% in size. The essentials:
(§1)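 qHTS, HepG2, 600 cells/well, RealTime-Glo (NanoLuc + prosubstrate) added with cells; 5 h preincubation; DMSO compound addition; 37 C; luminescence at 0/8/16/24/32/40 h.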

Assay [6] is described as follows: qHTS RealTime-Glo MT Cell Viability Assay in HEK293 cells - 32 hour (AID 1224868). Further: nearly all actives have a fitted effect of over 50% in size. Further: potency means the concentration at half of the fitted maximal effect. The essentials:
(§2)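 Assay medium contained NanoLuc luciferase plus cell-permeant prosubstrate, added with HEK293 cells at 600 cells/well. After 5 h at 37 C/5% CO2 compounds were added; plates stayed at 37 C for 40 h with serial luminescence reads.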

Assay [7] is described as follows: A CellTox Green Cytotoxicity Assay to monitor cytotoxicity in HEK293 cells - 0 hour (AID 1224869). Further: nearly all actives have a fitted effect of over 50% in size. In short, it runs like this: (§3)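 Tox21 screen in HEK293: membrane-impermeant cyanine dye fluoresces on binding dead-cell DNA; compound pinned 5 h post-seeding, plates held at 37 C, signal read repeatedly through 40 h.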
Assay [8] in a line: qHTS RealTime-Glo MT Cell Viability Assay in HepG2 cells - 40 hour (AID 1224870). Further: nearly all actives have a fitted effect of over 50% in size. The essentials: (§4)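 Real-time viability: cells seeded at 600 per well together with NanoLuc and cell-permeant prosubstrate, compounds added after 5 h incubation. Luminescence tracked at 0, 8, 16, 24, 32 and 40 h of exposure.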
Assay [9] in a line: A CellTox Green Cytotoxicity Assay to monitor cytotoxicity in HEK293 cells - 40 hour (AID 1224871). Further: nearly all actives have a fitted effect of over 45% in size. Further: potency means the concentration at half of the fitted maximal effect. The essentials: as §3
Assay [10] is described as follows: qHTS RealTime-Glo MT Cell Viability Assay in HEK293 cells - 16 hour (AID 1224872). Further: nearly all actives have a fitted effect of over 50% in size. Further: potency means the concentration at half of the fitted maximal effect. The essentials:
as §2

Assay [11] can be described thus: qHTS RealTime-Glo MT Cell Viability Assay in HepG2 cells - 8 hour (AID 1224873). Further: nearly all actives have a fitted effect of over 55% in size. In short, it runs like this:
as §4

A short description of assay [12]: qHTS RealTime-Glo MT Cell Viability Assay in HEK293 cells - 40 hour (AID 1224874). Further: nearly all actives have a fitted effect of over 50% in size. Further: potency means the concentration at half of the fitted maximal effect. As to conditions: RealTime-Glo luminescence; max response: stronger effect = lower value. The essentials: (§5)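 HEK293 + NanoLuc + prosubstrate, 600 cells/well; 5 h, 37 C/5% CO2; compound 23 nL in DMSO by pintool; 37 C; luminescence read at 0, 8, 16, 24, 32 and 40 h time points.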
The nature of assay [13]: A CellTox Green Cytotoxicity Assay to monitor cytotoxicity in HEK293 cells - 24 hour (AID 1224875). Further: nearly all actives have a fitted effect of over 45% in size. Further: potency means the concentration at half of the fitted maximal effect. In short, it runs like this: as §3
Assay [14] in a line: A CellTox Green Cytotoxicity Assay to monitor cytotoxicity in HepG2 cells - 16 hour (AID 1224876). Further: nearly all actives have a fitted effect of over 45% in size. The essentials: (§6)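 Measurements at 0, 8, 16, 24, 32 and 40 h of treatment captured CellTox Green fluorescence in HepG2 cells that had been co-plated with reagent and preincubated 5 h at 37 C/5% CO2.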
The nature of assay [15]: qHTS RealTime-Glo MT Cell Viability Assay in HepG2 cells - 32 hour (AID 1224877). Further: nearly all actives have a fitted effect of over 55% in size. In short, it runs like this:
as §1

A short description of assay [16]: A CellTox Green Cytotoxicity Assay to monitor cytotoxicity in HepG2 cells - 24 hour (AID 1224878). Further: nearly all actives have a fitted effect of over 45% in size. In short, it runs like this: as §6
Assay [17] can be described thus: A CellTox Green Cytotoxicity Assay to monitor cytotoxicity in HepG2 cells - 40 hour (AID 1224879). Further: nearly all actives have a fitted effect of over 40% in size. The essentials: as §6
Assay [18] in a line: qHTS RealTime-Glo MT Cell Viability Assay in HEK293 cells - 0 hour (AID 1224880). In short, it runs like this:
as §5

A short description of assay [19]: A CellTox Green Cytotoxicity Assay to monitor cytotoxicity in HEK293 cells - 32 hour (AID 1224881). Further: nearly all actives have a fitted effect of over 40% in size. Further: potency means the concentration at half of the fitted maximal effect. The essentials: as §3
Assay [20] is described as follows: A CellTox Green Cytotoxicity Assay to monitor cytotoxicity in HepG2 cells - 0 hour (AID 1224882). Further: nearly all actives have a fitted effect of over 35% in size. In short, it runs like this:
as §6

Several values for one entry are separate records, joined by “and”; a condition that tells them apart may be missing. Equal values may be shown once. Inconclusive results are not listed. A structure can be active in one record and inactive in another. Activity calls are given as the source filed them. Unless noted, the call rests on the fitted dose curve; in most records, active means well fitted curve in the direction sought with a large enough effect in the repeat runs; inconclusive means weak or mixed curves; inactive means no such curve, though single readings can be large; an effect the other way counts as inactive or inconclusive.
On the % scale 0 is the no-effect control and ±100 the full control effect.

For `COP(N)(=S)OC`, the result in assay [1] was inactive. Besides, the Potency entry in assay [2], in [3], in [5], in assay [6], in assay [7] and in assay [8] was “inactive” in each case. The Potency entry in assay [9], in [10], in [11], in assay [13], in assay [14] and in assay [15] was “inactive” in each case. Besides, the Potency result in [16], in assay [17], in [18], in assay [19] and in assay [20] was “inactive” throughout. For the same compound, the activity change, positive = activation in [4] was 3.3% (inactive). Also, in [12], the max response was 0.707% (inactive).
In the case of `COP(=O)(CCC(=O)NCO)OC`, the call in assay [1] was inactive. Further, the Potency entry in [2], in [3], in assay [5], in assay [6], in [7] and in [8] was “inactive” in each case. Moreover, the Potency entry in assay [9], in [10], in assay [11], in assay [13], in [14] and in assay [15] was “inactive” each time. Moreover, the Potency result in assay [16], in [18], in assay [19] and in assay [20] was “inactive” each time. Besides, the activity change, positive = activation in [4] was 3.27% (inactive). The max response in assay [12] is 14% (inactive).
Turning to `CC(c1ccc(O)cc1)c1ccc(O)cc1`, the compound was classed as inactive in [1]. In addition, the Potency result in assay [2], in assay [3], in [5], in [7], in assay [8] and in assay [9] was “inactive” each time. The Potency entry in assay [11], in assay [13], in assay [14], in [15], in assay [16] and in assay [17] was “inactive” in each case. Besides, the Potency result in [18] and in assay [20] was “inactive” in each case. Further, in assay [4], the activity change, positive = activation is -56.9% (inactive) and -6.34% (inactive). Further, the Potency in assay [6] is 45.9 µM (active); in [10], 45.9 µM (active) and inactive.
`CCCCOP(=O)(CCCC)OCCCC`: the result in assay [1] was inactive. Besides, the Potency result in assay [2], in assay [3], in assay [5], in assay [7], in [8] and in assay [9] was “inactive” each time. Also, the Potency result in assay [11], in [13], in assay [14], in [16], in assay [17] and in assay [18] was “inactive” throughout. Further, the activity change, positive = activation in [4] was -2.44% (inactive).
In the case of `ClC1=C(Cl)[C@]2(Cl)[C@@H]3[C@@H](Cl)[C@@H](Cl)C[C@@H]3[C@@]1(Cl)C2(Cl)Cl`, in [1], the result was inactive. For the same compound, the Potency entry in [2], in assay [3], in assay [5], in assay [6], in assay [7] and in [8] was “inactive” each time. Further, the Potency result in [9], in assay [10], in assay [11], in assay [13], in assay [15] and in assay [16] was “inactive” in each case. The Potency entry in assay [17], in assay [18], in assay [19] and in [20] was “inactive” throughout. Further, the activity change, positive = activation in assay [4] was 0.0857% (inactive). In [12], the max response was 15.9% (inactive).
In the case of `ClCCN1CCOCC1`, the compound was classed as inactive in [1]. Besides, the Potency entry in assay [2], in [3], in assay [5], in assay [6], in assay [7] and in assay [8] was “inactive” in each case. Besides, the Potency result in [9], in [10], in assay [11], in assay [13], in [15] and in [16] was “inactive” each time. In addition, the Potency entry in [17], in [18] and in [20] was “inactive” each time. Moreover, in assay [4], the activity change, positive = activation is -2.74% (inactive). The max response in assay [12] is -16.3% (inactive).
For the compound `ClC1=C(Cl)C2(Cl)C3C(Cl)C(Cl)CC3C1(Cl)C2(Cl)Cl` (stereo not given), the result in assay [1] was inactive. Moreover, the Potency was 89.5 µM (active) and 101 µM (active) in assay [2]; 60.9 µM (active) and 54.5 µM (active) in [3]; 48.8 µM (active) in [6]; 48.8 µM (active) and 49 µM (active) in assay [9]; 48.8 µM (active) and 49 µM (active) in assay [10]; 48.8 µM (active) in assay [12]. Further, the Potency in [13] was 48.8 µM (active) and 49 µM (active); in [19], 48.8 µM (active) and 49 µM (active). In addition, the activity change, positive = activation in assay [4] is -78.9% (inactive) and -65.6% (inactive). Moreover, the Potency result in assay [18] and in assay [20] was “inactive” in each case.
